# Assay outcomes deposited in PubChem by National Center for Advancing Translational Sciences (NCATS).
# In the library only some 7.3% were active in any assay of this set; here they are far more common.
# Tau fluor cs – counter-screen for tau fibril formation inhibitors | tau K18 P301L Alexa594 fluorescence, heparin fibrillization | Potency, µM (top dose mostly 57.7 µM), without a hit: top-dose activity change, negative = decrease | hit rate 0.93% among 280,000; also: nearly all actives have a fitted effect of over 55% in size
#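 Human K18 P301L tau (15 uM unlabeled plus 0.24 uM Alexa 594-labeled, final) in 100 mM sodium acetate pH 7 was mixed with compound and 20 uM heparin and incubated 6 hr at 37 C.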
# Gal4-VP16 FLuc – inhibits Gal4-VP16 luciferase reporter, ROR gamma counter-screen | Drosophila S2 Gal4-VP16 UAS-luciferase, luminescence, 20 h | AID 2546 | hit rate 3.5% among 310,000 | Potency, µM (titrated, usually from 53.6 µM), without a hit: at the highest dose activity, negative = inhibition, hits mostly inhibitors;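 also: Gal4-VP16 expression switched on by copper sulfate through the metallothionein promoter; nearly all actives have a fitted effect of over 50% in size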
# Tau fibril ThT – inhibitors of human tau fibril formation, thioflavin T binding; P10636; recombinant tau K18 P301L, heparin-induced fibrillization, ThT fluorescence; Potency, µM (titrated, usually from 57.4 µM), inactives show at the highest dose activity, negative = inhibition, hits mostly inhibitors; hit rate 2.1% among 270,000; AID 1460; also: nearly all actives have a fitted effect of over 55% in size
# Target sequence (P10636 561-689 P618L limits assumed): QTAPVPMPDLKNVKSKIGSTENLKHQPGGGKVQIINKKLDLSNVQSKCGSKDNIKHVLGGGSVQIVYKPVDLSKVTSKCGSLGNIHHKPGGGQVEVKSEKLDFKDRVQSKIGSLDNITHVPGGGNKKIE
#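 Using a mix of unlabeled (15 uM) and Alexa 594-labeled (0.24 uM) tau K18 P301L, heparin-triggered fibrillization over 6 hr at 37 C was scored by ThT fluorescence.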
# Tau fibril FP – inhibitors of human tau fibril formation; AID 1468; hit rate 0.39% among 280,000; K18 P301L tau heparin fibrillization, Alexa594 FP, 6 h; Potency, µM (doses to about 57.7 µM), for the others: top-dose activity, negative = inhibition, actives largely listed as inhibitors; also: nearly all actives have a fitted effect of over 55% in size
#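 Heparin (20 uM) drove fibril formation of recombinant tau K18 P301L, 15 uM unlabeled with 0.24 uM Alexa 594 label, for 6 hr at 37 C in 100 mM sodium acetate pH 7. Fluorescence polarization (555/632 nm) read 1 hr after 30 uM ThT.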
# RORgamma inh – ROR gamma (mouse) transcription inhibition | P51450 | Drosophila S2 Gal4-RORgamma UAS-luciferase reporter, 20 h | Potency, µM (top dose mostly 53.6 µM), for inactives: at the highest dose activity change, negative = inhibition, most hits filed as inhibitors | hit rate 5.4% among 310,000 | AID 2551; also: nearly all actives have a fitted effect of over 60% in size
# Target sequence (P51450 whole entry, looked up, the tested form may be a part): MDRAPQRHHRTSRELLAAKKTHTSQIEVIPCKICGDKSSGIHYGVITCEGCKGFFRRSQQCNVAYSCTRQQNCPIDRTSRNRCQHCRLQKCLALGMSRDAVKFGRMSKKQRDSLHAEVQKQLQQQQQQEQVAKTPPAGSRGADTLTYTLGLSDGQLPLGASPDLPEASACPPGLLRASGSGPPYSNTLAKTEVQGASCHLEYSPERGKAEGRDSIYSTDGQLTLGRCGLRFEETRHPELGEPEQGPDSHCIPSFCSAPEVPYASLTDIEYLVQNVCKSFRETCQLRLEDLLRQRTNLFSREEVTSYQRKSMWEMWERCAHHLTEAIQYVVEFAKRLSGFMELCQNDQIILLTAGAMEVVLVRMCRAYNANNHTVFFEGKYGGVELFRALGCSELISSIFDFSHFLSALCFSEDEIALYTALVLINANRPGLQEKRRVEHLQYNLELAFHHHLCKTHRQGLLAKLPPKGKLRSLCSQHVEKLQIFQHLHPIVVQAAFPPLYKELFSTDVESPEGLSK
#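 In this cell-based reporter format, copper sulfate (700 uM final) drives Gal4–ROR gamma fusion expression from a metallothionein promoter in Drosophila Schneider cells; compounds preincubated 1 hr, reporter read after 20 hr at ambient temperature.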
# Numbers without * were called inactive; ? = inconclusive; / = not tested or not shown; [ ] = another dose, or the depositor's remark. Calls follow the shape of the dose curve; as a rule, active = well fitted curve in the direction sought with a large enough effect; inconclusive = small, poorly fitted or top-dose-only effect, or another doubt; inactive = no such curve, though single readings can be large; an effect the other way counts as inactive or inconclusive. % is scaled to controls: 0 for no effect and ±100 for the full control effect; potency is read from the fitted curve at half-maximal effect.
SMILES,Tau fluor cs,Gal4-VP16 FLuc,Tau fibril ThT,Tau fibril FP,RORgamma inh
CCNC(=O)COc1ccc(Br)cc1Cl,-5.0%,28.5%,-10.2%,5.5%,30.4%
N#C/C(=C/c1ccc2c(c1)OCO2)C(=O)NCCc1c[nH]c2ccccc12,20µM*[quencher],?,12.6µM*,4.7%,-12.8%
On1onc2c3cc(-c4ccccc4)nc3ccc21,12.6µM*[quencher],10µM*,3.98µM*,?,7.94µM*
Cc1nc2scc(C)n2c(=O)c1S(=O)(=O)NCC1CCN(Cc2ccc(F)cc2)CC1,/,-0.3%,/,/,-4.9%
O=C1C(=O)N(Cc2cccnc2)C(c2ccccn2)/C1=C(/O)c1ccccc1 (configuration not stated),2.1%,-3.1%,-3.2%,1.3%,0.447µM*
O=C(N/N=C/c1sc2ccccc2c1O)c1ccccc1,?,1.58µM*,?,-7.1%,1.78µM*
CCOC(=O)[C@@H](N)CS,/,-4.0%,/,/,3.4%[10 µM]
CCOc1ccc(NC(=O)CSc2oc(-c3ccc(C)cc3)nc2S(=O)(=O)c2ccc(C)cc2)cc1,?,/,-11.8%,-7.7%,/
COc1cc2c(=O)n(Cc3ccccc3Cl)c(=O)n(CC(=O)Nc3ccc(C)c(C)c3)c2cc1OC,-23.1%,/,14.4%,?,/
COc1cc(/C=N/NC(=Nc2ccc(C)cc2)c2nc3ccccc3s2)ccc1O,11.2µM*[quencher],?,?,16.4%,7.08µM*
O=C(NC(=S)Nc1nc2ccc(F)cc2s1)c1ccco1,5.9%,1.78µM*,2.3%,9.1%,0.794µM*
Cc1ccccc1Nc1c(-c2cccc(N(C)C)c2)nc2ccc(Br)cn12,-24.1%,/,-8.5%,-0.7%,/
Cc1cccc(NC(=O)c2sc(-n3nc(C)c(CCC(C)C)c3C)nc2C)c1,-12.1%,/,?,-0.2%,/
CN(C)c1cc(Cl)c2nonc2c1N,?,-9.9%,25.1µM*,?,0.1%
COc1ccc(S(=O)(=O)N2CCN(C/C=C/c3ccccc3)CC2)cc1F,/,3.1%,/,/,?
Cc1sc2nc[nH]c(=S)c2c1-c1ccccc1,0.9%,0.631µM*,1.9%,1.6%,0.282µM*
C=C1C(=O)O[C@H]2C[C@]3(C)C([C@@H](OC(=O)/C(C)=C/C)[C@H]12)[C@](C)(O)CC[C@H]3O (some centres not stated),/,?,/,/,11.2µM*
Brc1ccc(-n2cc(-c3ccccc3)c3c(NN4CCOCC4)ncnc32)cc1,-9.3%,?,?,3.8%,6.31µM*
CCCC(=Nc1ccccc1)C1=C(O)C(C(=O)OC)C(C)(C)CC1=O (configuration not stated),4.6%,1.2%,-14.8%,-0.3%,-6.4%
CC1=NN(C(N)=S)C(=O)C1N=Nc1cccc([N+](=O)[O-])c1 (configuration not stated),/,1.58µM*,/,/,0.501µM*
COc1ccc2c(c1OC)C(Cc1ccccc1)N1CCc3cc4c(cc3C1C2)OCO4 (configuration not stated),?,?,15.8µM*,?,-22.8%
CCOC(=O)c1c(NC(=O)c2ccccc2C)sc2c1CCCC2,-24.3%,/,31.6µM*,?,/
Cc1ccc(OC(=S)Nc2ccc(O)cc2)cc1,-25.6%,-4.8%,15.8µM*,?,2.0%
Clc1cccc(Cl)c1CNc1ccc(N2CCCC2)cc1,?,-5.0%,7.94µM*,?,-10.3%
Cc1ccc2[nH]c3c(c2c1)CC/C(=C/c1ccccc1)C3=O,-9.8%,6.31µM*,?,1.6%,3.98µM*
SMILES,Tau fluor cs,Gal4-VP16 FLuc,Tau fibril ThT,Tau fibril FP,RORgamma inh
CCc1ccc(N2C(=O)C(Cl)=C(N3CCCCCC3)C2=O)cc1,/,24.0%,/,/,?
Cc1onc(-c2ccccc2Cl)c1C(=O)N/N=C(\N)COc1ccc(Cl)cc1,-13.1%,1µM*,-15.1%,2.8%,0.447µM*
C/C(=N\NC(=O)c1ccc([N+](=O)[O-])cc1)c1cc2ccccc2oc1=O,-21.7%,?,?,10.2%,15.8µM*
O=C1CSC(=S)N1c1cccc(O)c1,/,-5.8%,/,/,12.6µM*
CCN(CC)C(=O)COc1c(-c2ccco2)oc2ccccc2c1=O,/,-10.4%,/,/,4.6%
COC1CCN(C(=O)c2ccc3oc(Cc4ccc(Cl)cc4)nc3c2)CC1,/,5.7%,/,/,27.3%
COc1ccc(NC(=S)Nc2ccc(C)c(Cl)c2)cc1OC,?,?,-7.6%,-0.2%,?
CCC1CO/C(=C(\C(Cl)=C(Cl)Cl)[N+](=O)[O-])N1 (configuration not stated),-18.8%,-4.9%,35.5µM*,?,-30.0%
O=C(NCCOCCn1c(=O)oc2ccccc21)Nc1ccc(Cl)cc1,-23.8%,/,1.2%,-9.8%,/
O=C(Nc1ccncc1)C1(c2ccccc2)CCCC1,-1.7%,-11.2%,-5.1%,-0.2%,12.3%
COc1ccccc1/C=N/NC(=S)NCc1ccco1,5.4%,11.2µM*,0.4%,4.7%,2µM*
c1ccc2c(Nc3nc4c(s3)CCCC4)cccc2c1,?,?,?,3.7%,12.6µM*
CC(=O)Nc1ccc(Nc2cc(-c3ccccc3)nc3ncnn23)cc1,-9.9%,1.5%,-15.9%,5.8%,-15.0%
Nc1ccccc1C(=O)NNc1c2ccccc2nc2ccccc12,12.6µM*[quencher],-19.8%,5.62µM*,3.0%,36.8%
O=C(OCC(=O)N1CCc2ccccc21)c1cncc(Br)c1,-14.2%,0.7%,?,-8.0%,-36.0%
CC1(C)CCC[C@]2(C)C3CC(=O)O[C@@]3(C)CC[C@H]12 (some centres not stated),-10.9%,-5.1%,-7.6%,-7.9%,-4.7%
Nc1cc(OCC(F)(F)F)cc([N+](=O)[O-])c1,-1.1%,0.7%,-9.2%,14.3%,24.7%
O=C1OC(C2=CCCCC2)=NC12CC2,-6.9%[11.6 µM],-2.1%[10 µM],-3.6%[11.5 µM],2.9%[11.6 µM],-11.8%[10 µM]
C=CCn1c(SCC(=O)Nc2ccccc2C)nc2sc(C)c(C)c2c1=O,-11.2%,20µM*,-7.5%,-13.7%,35.5µM*
COC(=O)N/N=C/c1ccccc1OCCOc1ccc(OC)cc1,-0.5%,-12.2%,-11.5%,8.5%,24.1%
COc1cccc(C(=O)NC(=S)Nc2ccc3c4c(cccc24)CC3)c1,?,11.2µM*,?,-3.3%,3.55µM*
Cc1cc(N2CCCCC2)nc2ccc(NC(=O)/C=C/c3ccccc3Cl)cc12,10µM*[quencher],/,4.47µM*,9.8%,/
CCNC(=O)CC1C(=O)N(c2ccccc2)C(=O)N1Cc1ccc(F)cc1 (configuration not stated),-3.8%,/,1.6%,0.3%,/
O=C1CC(c2nc(-c3cccc(Cl)c3)no2)CN1c1ccc2c(c1)OCCO2 (configuration not stated),-24.8%,/,?,1.2%,/
COc1ccccc1CNc1ncnc2c1nc1n2CCCC1,-0.4%,/,5.5%,1.7%,/
SMILES,Tau fluor cs,Gal4-VP16 FLuc,Tau fibril ThT,Tau fibril FP,RORgamma inh
CC(C)C(=O)N1CCN(c2ccccc2NC(=S)NC(=O)c2cccs2)CC1,-16.5%,?,-6.8%,5.2%,14.1µM*
COc1ccc(S(=O)(=O)NCC(c2ccc(N(C)C)cc2)N2CCOCC2)cc1 (configuration not stated),?,/,?,1.3%,/
O=C(CSc1nc(CCC2CCCC2)nc2ccccc12)NCc1ccc2c(c1)OCO2,-7.3%,?,-9.7%,-0.2%,15.8µM*
O=C(CSc1nnc(CNC(=O)c2ccccc2)o1)NCC1CCCO1 (configuration not stated),/,-17.0%,/,/,-14.1%
COc1cc(/C=C/c2ccc3cccc(O)c3n2)ccc1O,/,3.16µM*,/,/,3.16µM*
O=C(Nc1cccc2ccccc12)N1CC=C(c2ccccc2)CC1,-14.8%,-2.0%,-21.4%,-8.2%,12.8%
